Results on six sequences are retold here after paper PMC7862700, “An all-to-all approach to the identification of sequence-specific readers for epigenetic DNA modifications on cytosine”.

What all share (assay): DAPPL (digital affinity profiling via proximity ligation, sequencing); 10 mM Tris-HCl pH 7.5, 50 mM NaCl, 1 mM DTT, 4% glycerol, room temperature, 30 min; GST-TFs on glutathione beads, 16-mer random dsDNA library, 0.1% formaldehyde crosslink after washing; high values mean tight binding
Common to all, as to settings: protein: recombinant; tags: N-terminal GST; dsDNA, one strand shown

In one assay the target is T1, ERF (Homo sapiens, UniProt P50548 1-548).
T1 sequence: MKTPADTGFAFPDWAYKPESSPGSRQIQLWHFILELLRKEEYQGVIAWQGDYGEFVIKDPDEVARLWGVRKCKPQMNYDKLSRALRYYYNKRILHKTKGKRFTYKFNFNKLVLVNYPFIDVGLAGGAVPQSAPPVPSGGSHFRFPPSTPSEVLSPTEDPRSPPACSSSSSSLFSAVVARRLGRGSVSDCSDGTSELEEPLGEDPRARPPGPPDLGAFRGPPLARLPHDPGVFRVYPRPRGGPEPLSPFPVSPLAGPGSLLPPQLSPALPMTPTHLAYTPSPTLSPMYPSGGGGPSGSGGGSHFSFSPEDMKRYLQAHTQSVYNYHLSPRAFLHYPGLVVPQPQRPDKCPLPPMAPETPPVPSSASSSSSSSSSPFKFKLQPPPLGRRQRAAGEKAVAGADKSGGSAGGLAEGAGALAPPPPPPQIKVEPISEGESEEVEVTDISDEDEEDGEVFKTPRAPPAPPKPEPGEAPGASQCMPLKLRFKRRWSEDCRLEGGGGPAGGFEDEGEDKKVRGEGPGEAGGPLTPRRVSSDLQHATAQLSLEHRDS
In a few lines: (§1)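 Beads coated with glutathione captured GST-fused human transcription factors that had been expressed in yeast, and the factors were then given DNA barcodes and pooled with a tag-only sample. The pools were incubated with 200 nmole of a random double-stranded 16-mer DNA library in Tris/NaCl/DTT/glycerol buffer for 30 min at room temperature, washed, crosslinked with 0.1% formaldehyde and proximity-ligated with BsaI/T4 ligase at 37 °C for 1 h. PCR amplification and Illumina NextSeq500 sequencing came last. Binding signal is each hexamer's read frequency for a factor divided by its frequency for the tag-only sample.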

Another assay addresses T2, ETV3L (Homo sapiens, UniProt Q6ZN32 1-361).
T2 sequence: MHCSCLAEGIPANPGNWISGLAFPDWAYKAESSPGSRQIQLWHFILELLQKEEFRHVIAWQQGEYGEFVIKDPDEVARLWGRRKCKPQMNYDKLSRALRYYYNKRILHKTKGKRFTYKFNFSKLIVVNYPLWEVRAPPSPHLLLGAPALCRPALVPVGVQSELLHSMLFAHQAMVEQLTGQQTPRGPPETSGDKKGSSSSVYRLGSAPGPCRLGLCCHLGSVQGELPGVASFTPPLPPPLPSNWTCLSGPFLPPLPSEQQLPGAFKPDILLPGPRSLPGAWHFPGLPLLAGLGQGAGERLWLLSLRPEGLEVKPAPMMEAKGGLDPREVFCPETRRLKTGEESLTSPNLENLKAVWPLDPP
In a few lines:
as §1

A further assay concerns the target T3, ETS2 (Homo sapiens, UniProt P15036 1-469).
T3 sequence: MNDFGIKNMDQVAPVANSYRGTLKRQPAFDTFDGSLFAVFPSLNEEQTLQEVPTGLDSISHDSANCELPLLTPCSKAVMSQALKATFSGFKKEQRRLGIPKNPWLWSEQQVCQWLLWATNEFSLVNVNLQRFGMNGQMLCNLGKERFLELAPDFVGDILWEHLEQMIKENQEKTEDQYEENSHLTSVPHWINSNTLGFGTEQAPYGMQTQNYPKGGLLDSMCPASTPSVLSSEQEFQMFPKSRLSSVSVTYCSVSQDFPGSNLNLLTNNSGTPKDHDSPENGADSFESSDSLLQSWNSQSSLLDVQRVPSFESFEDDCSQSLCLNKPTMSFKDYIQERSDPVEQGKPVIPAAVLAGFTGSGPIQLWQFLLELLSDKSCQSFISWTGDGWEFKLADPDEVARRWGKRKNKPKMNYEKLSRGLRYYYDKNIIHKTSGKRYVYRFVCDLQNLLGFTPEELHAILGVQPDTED
In a few lines:
as §1

A further assay addresses T4, SPDEF (Homo sapiens, UniProt O95238 1-335).
T4 sequence: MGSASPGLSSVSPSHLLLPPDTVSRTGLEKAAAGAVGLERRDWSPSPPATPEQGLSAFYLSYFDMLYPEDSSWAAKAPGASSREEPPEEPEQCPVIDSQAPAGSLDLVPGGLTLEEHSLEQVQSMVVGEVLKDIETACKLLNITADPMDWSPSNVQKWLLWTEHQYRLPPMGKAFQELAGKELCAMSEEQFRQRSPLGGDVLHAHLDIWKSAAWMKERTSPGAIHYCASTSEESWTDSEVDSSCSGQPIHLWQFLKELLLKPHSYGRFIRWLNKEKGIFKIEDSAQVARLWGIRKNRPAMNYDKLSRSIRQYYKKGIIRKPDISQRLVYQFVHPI
In a few lines: as §1

The target in another assay is T5, ETV7 (Homo sapiens, UniProt Q9Y603 1-341).
T5 sequence: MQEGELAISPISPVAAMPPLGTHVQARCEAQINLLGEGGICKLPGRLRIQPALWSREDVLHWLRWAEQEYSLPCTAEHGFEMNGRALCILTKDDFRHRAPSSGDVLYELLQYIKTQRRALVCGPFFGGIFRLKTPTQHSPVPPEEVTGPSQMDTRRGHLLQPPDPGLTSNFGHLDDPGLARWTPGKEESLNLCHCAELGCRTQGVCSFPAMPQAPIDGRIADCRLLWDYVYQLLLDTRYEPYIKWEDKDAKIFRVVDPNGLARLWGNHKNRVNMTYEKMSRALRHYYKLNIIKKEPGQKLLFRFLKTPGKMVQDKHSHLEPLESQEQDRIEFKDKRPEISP
In a few lines: as §1

The next assay concerns the target T6, ELF5 (Homo sapiens, UniProt Q9UKW6-2 1-255).
T6 sequence: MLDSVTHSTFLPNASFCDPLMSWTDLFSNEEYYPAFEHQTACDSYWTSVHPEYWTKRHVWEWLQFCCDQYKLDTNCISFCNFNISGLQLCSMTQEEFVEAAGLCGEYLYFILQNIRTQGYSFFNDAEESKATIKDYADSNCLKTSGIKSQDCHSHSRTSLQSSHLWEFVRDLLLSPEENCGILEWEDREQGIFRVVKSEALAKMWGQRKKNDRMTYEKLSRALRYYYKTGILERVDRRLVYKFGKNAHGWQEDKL
The procedure, abridged: as §1

In a further assay the target is T7, ETV3 (Homo sapiens, UniProt P41162-2 1-143).
T7 sequence: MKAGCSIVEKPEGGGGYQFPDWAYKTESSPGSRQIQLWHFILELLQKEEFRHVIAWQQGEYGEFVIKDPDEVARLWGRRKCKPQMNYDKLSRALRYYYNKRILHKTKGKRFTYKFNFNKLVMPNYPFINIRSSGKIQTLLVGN
In a few lines: as §1

The target of the next assay is ETV6 (Homo sapiens, UniProt P41212 1-452). The procedure, abridged:
as §1

Chain of ETV6 (P41212 whole entry): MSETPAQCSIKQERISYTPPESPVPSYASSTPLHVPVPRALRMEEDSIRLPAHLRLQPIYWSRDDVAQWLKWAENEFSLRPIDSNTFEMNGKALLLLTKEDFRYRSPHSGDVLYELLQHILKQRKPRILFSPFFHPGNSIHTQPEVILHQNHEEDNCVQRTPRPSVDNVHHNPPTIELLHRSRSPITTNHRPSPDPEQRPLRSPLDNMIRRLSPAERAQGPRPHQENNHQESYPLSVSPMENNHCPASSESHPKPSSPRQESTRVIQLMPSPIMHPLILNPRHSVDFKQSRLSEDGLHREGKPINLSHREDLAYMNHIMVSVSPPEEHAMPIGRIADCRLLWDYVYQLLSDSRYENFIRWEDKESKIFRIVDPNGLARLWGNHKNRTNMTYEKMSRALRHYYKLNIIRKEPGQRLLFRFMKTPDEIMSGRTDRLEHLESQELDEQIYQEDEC

In the case of TCTCTA, the binding signal with ERF is 1.24 fold enrichment (6-mer frequency, TF over GST control); with ETV3L, 1.29 fold enrichment (6-mer frequency, TF over GST control); with ETS2 it was 1.22 fold enrichment (6-mer frequency, TF over GST control); with SPDEF, 1.24 fold enrichment (6-mer frequency, TF over GST control); with ETV7, 1.34 fold enrichment (6-mer frequency, TF over GST control); with ELF5 it was 1.21 fold enrichment (6-mer frequency, TF over GST control). Besides, the binding signal with ETV3 is 1.3 fold enrichment (6-mer frequency, TF over GST control); with ETV6 it was 1.21 fold enrichment (6-mer frequency, TF over GST control).

For the sequence TACTTC, the binding signal in the assay with ERF is 3.18 fold enrichment (6-mer frequency, TF over GST control); in the assay with ETV3L, 3.22 fold enrichment (6-mer frequency, TF over GST control); with ETS2, 3.64 fold enrichment (6-mer frequency, TF over GST control); in the assay with SPDEF, 4.31 fold enrichment (6-mer frequency, TF over GST control); with ETV7, 3.62 fold enrichment (6-mer frequency, TF over GST control); in the assay with ELF5 it was 4.77 fold enrichment (6-mer frequency, TF over GST control). In addition, the binding signal with ETV3 was 3.67 fold enrichment (6-mer frequency, TF over GST control); with ETV6, 4.67 fold enrichment (6-mer frequency, TF over GST control).

In the case of TTGTAT, the binding signal with ERF was 1.28 fold enrichment (6-mer frequency, TF over GST control); in the assay with ETV3L it was 1.37 fold enrichment (6-mer frequency, TF over GST control); with ETS2, 1.4 fold enrichment (6-mer frequency, TF over GST control); with SPDEF it was 1.41 fold enrichment (6-mer frequency, TF over GST control); with ETV7, 1.21 fold enrichment (6-mer frequency, TF over GST control); with ELF5 it was 1.35 fold enrichment (6-mer frequency, TF over GST control). The binding signal with ETV3 is 1.41 fold enrichment (6-mer frequency, TF over GST control); in the assay with ETV6, 1.25 fold enrichment (6-mer frequency, TF over GST control).

ATGCCT: the binding signal in the assay with ERF was 1.42 fold enrichment (6-mer frequency, TF over GST control); with ETV3L, 1.28 fold enrichment (6-mer frequency, TF over GST control); with ETS2 it was 1.43 fold enrichment (6-mer frequency, TF over GST control); with SPDEF, 1.41 fold enrichment (6-mer frequency, TF over GST control); with ETV7, 1.26 fold enrichment (6-mer frequency, TF over GST control); in the assay with ELF5, 1.34 fold enrichment (6-mer frequency, TF over GST control). In addition, the binding signal is 1.4 fold enrichment (6-mer frequency, TF over GST control) with ETV3 and 1.29 fold enrichment (6-mer frequency, TF over GST control) with ETV6.

For CTAACA, the binding signal with ERF was 1.29 fold enrichment (6-mer frequency, TF over GST control); with ETV3L it was 1.22 fold enrichment (6-mer frequency, TF over GST control); with ETS2, 1.21 fold enrichment (6-mer frequency, TF over GST control); in the assay with SPDEF it was 1.29 fold enrichment (6-mer frequency, TF over GST control); with ETV7, 1.16 fold enrichment (6-mer frequency, TF over GST control); with ELF5, 1.15 fold enrichment (6-mer frequency, TF over GST control). Further, the binding signal is 1.14 fold enrichment (6-mer frequency, TF over GST control) with ETV3 and 1.18 fold enrichment (6-mer frequency, TF over GST control) in the assay with ETV6.

Take CACTTA: the binding signal was 1.22 fold enrichment (6-mer frequency, TF over GST control) with ERF; 1.13 fold enrichment (6-mer frequency, TF over GST control) with ETV3L; 1.22 fold enrichment (6-mer frequency, TF over GST control) in the assay with ETS2; 1.34 fold enrichment (6-mer frequency, TF over GST control) with SPDEF; 1.21 fold enrichment (6-mer frequency, TF over GST control) with ETV7; 1.18 fold enrichment (6-mer frequency, TF over GST control) with ELF5. Further, the binding signal is 1.24 fold enrichment (6-mer frequency, TF over GST control) with ETV3 and 1.23 fold enrichment (6-mer frequency, TF over GST control) in the assay with ETV6.
